An excerpt weighted towards active compounds, which were near 1.4% of everything screened.
Polio RdRp inh = poliovirus RNA polymerase inhibition; % elongation, % (compound at 16.7 µg/mL); AID 588519; P03300; 150,000 tested, 0.66% active; poliovirus polymerase elongation, fluorescence polarization; active compounds read low; in the data active = % elongation below about 90%
Target sequence (P03300 1749-2209 limits assumed): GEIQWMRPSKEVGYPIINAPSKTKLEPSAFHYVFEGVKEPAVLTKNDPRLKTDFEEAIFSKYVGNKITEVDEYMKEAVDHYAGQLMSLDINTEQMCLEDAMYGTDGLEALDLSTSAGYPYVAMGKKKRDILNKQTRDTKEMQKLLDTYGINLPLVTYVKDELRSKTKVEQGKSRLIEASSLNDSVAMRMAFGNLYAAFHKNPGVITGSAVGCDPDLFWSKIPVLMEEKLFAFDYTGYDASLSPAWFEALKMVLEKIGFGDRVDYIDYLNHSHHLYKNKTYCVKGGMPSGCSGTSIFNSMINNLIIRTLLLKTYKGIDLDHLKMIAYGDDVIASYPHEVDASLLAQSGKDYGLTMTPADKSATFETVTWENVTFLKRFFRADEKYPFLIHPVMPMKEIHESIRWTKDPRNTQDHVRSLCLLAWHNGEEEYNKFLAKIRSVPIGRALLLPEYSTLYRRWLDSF
AID504770 = growth inhibitors of E. coli YBA685 in a screen for V. cholerae RctB (chromosome II replication) inhibitors; z-score (test concentration not listed); E. coli YBA685 rctB-dependent plasmid, OD600 growth, 3 h; active compounds read low; AID 504770; 130,000 tested, 0.27% active; in the data active = z-score below about -2, passing the limit was not always enough
Mtb MbtI inh = MbtI salicylate synthase inhibition | P9WFX0 | purified MbtI enzyme, fluorescence intensity read-out | inhibition, % (no concentration beside the values) | 100,000 tested, 0.89% active | AID 493033; in the data active = inhibition mostly above about 56%, no sharp cut-off; inactive = mostly below about 77%
Mtb MenB inh = inhibitors of Mycobacterium tuberculosis MenB enzyme | P9WNP5 | MenB enzyme assay, absorbance read-out | inhibition, % (test concentration not listed) | 100,000 tested, 0.43% active; in the data active = inhibition above about 21%, passing the limit was not always enough
Numbers without * were called inactive.

Screening CCC1(C)NC(=O)N(/N=C/C2CC=CCC2)C1=O (stereo not drawn) returned Polio RdRp inh 99.0, AID504770 0.1, Mtb MbtI inh 0.8 and Mtb MenB inh 13.6.
`CC1=CC(c2ccccc2)=C(C#N)C(=S)C1CC(=O)c1cccs1` (stereo not drawn) gave Polio RdRp inh 85.0*, AID504770 0.5 and Mtb MenB inh -16.9.
Screening CCCOc1ccc(S(=O)(=O)n2cc(Br)c(=O)[nH]c2=O)cc1 returned AID504770 0.2 and Mtb MbtI inh 81.7*.
For COc1cccc(CC2(O)C(=O)Nc3ccccc32)c1 (stereo not drawn) the results were AID504770 0.15.
Screening Cc1cccc(NC(=O)c2c(NC(=O)C(F)(F)F)sc3c2CCCCC3)c1 returned Polio RdRp inh 105.0.
NC(=O)CSc1nc2cc(S(=O)(=O)N3CCOCC3)ccc2o1 was read as Polio RdRp inh 76.0*, AID504770 -0.55, Mtb MbtI inh 87.4 and Mtb MenB inh -13.7.
COc1cccc(NC(=O)Cn2c(=O)n(C(C)C)c(=O)c3oc4ccccc4c32)c1 was read as Polio RdRp inh 104.0, AID504770 -0.45, Mtb MbtI inh -21.2 and Mtb MenB inh -3.8.
NC1=CC(=O)c2ccccc2C1=O was read as Polio RdRp inh 88.0*, AID504770 -2.35*, Mtb MbtI inh 66.2 and Mtb MenB inh -65.5.
`CSC1=C(C#N)C(=O)NC(c2ccc(Cl)cc2)S1` (stereo not drawn) gave Polio RdRp inh 88.0*, AID504770 -0.1, Mtb MbtI inh 1.9 and Mtb MenB inh -1.1.
O=C(Oc1cccnc1)C1c2ccccc2Oc2ccccc21 was read as AID504770 -0.95.
For N#Cc1c(N(C(=O)/C=C/c2ccco2)C(=O)/C=C/c2ccco2)oc(-c2ccco2)c1-c1ccco1 the results were Polio RdRp inh 89.0*, AID504770 0.85, Mtb MbtI inh 4.4 and Mtb MenB inh -15.7.
Screening O=C1NN(c2ccccc2)C(=O)/C1=C/c1ccc(Br)cc1 returned Polio RdRp inh 98.0, AID504770 -0.3 and Mtb MenB inh 79.4*.
Screening O=C1C=CC(=O)N1c1ccccc1OC(F)(F)F returned AID504770 -0.3.
`CCOC(=O)c1c(-c2cccs2)csc1NC(=O)c1ccccc1` gave Polio RdRp inh 106.0, AID504770 1.75, Mtb MbtI inh 11.1 and Mtb MenB inh -33.9.
Screening CCOC(=O)c1c(-c2ccc(C)cc2)csc1NC(=O)c1cc(-c2ccc(C)c(F)c2)on1 returned Polio RdRp inh 111.0.
Screening COCCn1c(=S)[nH]c2sc(C)c(C)c2c1=O returned Polio RdRp inh 80.0*, AID504770 0.15, Mtb MbtI inh 100.5* and Mtb MenB inh -48.0.
Screening S=c1nc(C2CC2)[nH]c2ccccc12 returned Polio RdRp inh 98.0, AID504770 0, Mtb MbtI inh 91.9* and Mtb MenB inh 11.9.
Screening CCn1cc(C(=O)O)c(=O)c2cc(F)c(N3CCN(C(=S)NC)CC3)cc21 returned Polio RdRp inh 109.0, AID504770 -7.2* and Mtb MenB inh -13.6.
C#CCn1c(=NC(=O)c2ccc(S(=O)(=O)N3CCCC3)cc2)sc2cc3c(cc21)OCO3 was read as Polio RdRp inh 102.0, AID504770 -0.45, Mtb MbtI inh 1.4 and Mtb MenB inh 4.4.
Screening O=C(Nc1cccc(Cl)c1)c1c(NC(=O)C(F)(F)F)sc2c1CCCC2 returned Polio RdRp inh 79.0*.
Screening Cc1nn(-c2ccccc2)c2c1CC1(C(=O)NC(=O)c3ccccc31)C1CCCN21 (stereo not drawn) returned Polio RdRp inh 83.0*, AID504770 1.55, Mtb MbtI inh 34.6 and Mtb MenB inh 11.1.
Screening Cn1cccc1C(=S)NC(=O)Nc1ccccc1Cl returned Polio RdRp inh 100.0, AID504770 0.35, Mtb MbtI inh 15.8 and Mtb MenB inh 4.2.
CC(=C/C(=O)O)/C=C/c1ccccc1 was read as Polio RdRp inh 102.0, AID504770 0.85, Mtb MbtI inh 30.0 and Mtb MenB inh -23.2.
Screening COC(=O)c1ccc(CSc2nnc(-c3ccc(F)cc3)c3ccccc23)o1 returned Polio RdRp inh 102.0, AID504770 -0.4, Mtb MbtI inh 14.9 and Mtb MenB inh -24.4.
`CCc1nnc(SCC(=O)N(CC)c2ccccc2)c2cc3oc(C)cc3n12` gave Polio RdRp inh 111.0.
C=CCOC(=O)Oc1ccc2c(=O)c(Oc3ccccc3Cl)coc2c1 was read as AID504770 0.65.
Screening O=C1NC(=Nc2ccccc2)S/C1=C/C=C/c1ccco1 returned Polio RdRp inh 106.0, AID504770 -0.35, Mtb MbtI inh 0.7 and Mtb MenB inh -164.0.
`C/C(=N\NC(=S)Nc1ccccc1C)c1ccc(O)cc1` gave Polio RdRp inh 75.0*, AID504770 0.45, Mtb MbtI inh 93.4 and Mtb MenB inh -59.4.
COC(=O)c1c(-c2cccs2)csc1NC(=O)COc1ccc(C)cc1 was read as Polio RdRp inh 96.0.
`CCS(=O)(=O)c1ccc2oc(SCC(=O)CSc3nc4cc(S(=O)(=O)CC)ccc4o3)nc2c1` gave Polio RdRp inh 110.0, AID504770 0.3, Mtb MbtI inh 7.5 and Mtb MenB inh 44.7*.
For COc1cc(C(=O)Nc2c3c(nn2-c2ccc(F)cc2)CS(=O)(=O)C3)cc(OC)c1OC the results were Polio RdRp inh 103.0, AID504770 -3.15*, Mtb MbtI inh 6.0 and Mtb MenB inh -17.4.
Screening CCN(CC)c1ncnc2sc(C)c(C)c12 returned Polio RdRp inh 100.0, AID504770 0.2 and Mtb MbtI inh -0.2.
For O=c1[nH]c2cc3c(cc2[nH]1)OCCO3 the results were Polio RdRp inh 101.0, AID504770 -0.65, Mtb MbtI inh 83.2 and Mtb MenB inh 36.8*.
`CC(=O)N1CCCCC1c1cccnc1.O=[N+]([O-])O.[Ag]` (stereo not drawn) gave Polio RdRp inh 60.0*, AID504770 -5.5* and Mtb MenB inh -36.0.
For CCc1ccc(CNC(=O)CCn2c(=O)oc3ccccc32)cc1 the results were Polio RdRp inh 103.0, AID504770 2.25, Mtb MbtI inh 7.3 and Mtb MenB inh -3.2.
Screening Cn1c(CNC(=O)c2ccccc2)n[nH]c1=S returned Polio RdRp inh 104.0, AID504770 -0.5, Mtb MbtI inh 36.1 and Mtb MenB inh 3.8.
Screening O=C(Nc1nc(-c2ccccc2)cs1)C1CCC1 returned Polio RdRp inh 100.0, AID504770 -0.05, Mtb MbtI inh 9.8 and Mtb MenB inh -29.3.
For CCOC(=O)c1c(-c2ccccc2)csc1NC(=O)c1cc(-c2ccc(F)cc2)on1 the results were Polio RdRp inh 89.0*.
For O=C1C=CC(=O)N1c1cccc2ccccc12 the results were Polio RdRp inh 101.0, AID504770 -0.6 and Mtb MbtI inh 88.6*.

Compound activity (PubChem BioAssay)
